# An excerpt weighted towards active compounds, which were near 4.7% of everything screened.
# DSG3 Ab inh: human desmoglein-3 autoantibody binding inhibition. P32926. DSG3-coupled beads, scFv-anti-DSG3-GFP binding, flow cytometry; hits give low values. binding (percent of control), % at 10 µM. actives 0.48% (n = 310,000);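 active means binding more than 3 SD below its plate's average and above zero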;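 further: hits lower antibody fragment binding to DSG3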
# ADAM17 inh: inhibits human ADAM17; P78536; inhibition, % at 6.95 µM; actives 0.83% (n = 370,000); AID 720648; recombinant ADAM17, EDANS/DABCYL FRET peptide cleavage;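 active means inhibition above the mean of compounds lying between control limits plus 3 SD, set per campaign, cut at about 8.5% in these data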;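 further: 0% = DMSO-only wells as the low control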
# ADAM10 inh: ADAM10 inhibition, QFRET primary screen. O14672. inhibition, % at 7 µM. recombinant ADAM10, EDANS/DABCYL FRET peptide cleavage, 3 h. actives 0.62% (n = 370,000);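 active means inhibition above a per-campaign cutoff equal to the mean of compounds falling between control-based bounds plus 3 SD, cut at about 20% in these data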;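 further: 0% = DMSO wells while the 100% control is not disclosed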
# rCAG RNA binder: binds r(CAG) RNA repeats. r(CAG) RNA repeat, TO-PRO-1 dye displacement fluorescence. inhibition, % at 3 µM. actives 1.3% (n = 370,000). AID 651821;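 active means inhibition above the plate cutoff, the mean of all test compounds on that plate plus 3 SD, cut at about 35% in these data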;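 further: 0% = DMSO alone and 100% = 100 µM mitoxantrone as full dye displacement; higher means more dye released from RNA so lower well fluorescence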
# KLK7 zymogen act: activates the human kallikrein-7 zymogen | P49862 | purified proKLK7, EDANS-DABCYL substrate fluorescence; 100% is mature enzyme control, 0% vehicle | activation, % at 7 µM | actives 0.9% (n = 370,000);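 active means activation above the mean of all tested compounds plus 3 SD, computed per campaign excluding outliers beyond control limits, cut at about 13% in these data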
# Target sequence (P49862 whole entry, looked up): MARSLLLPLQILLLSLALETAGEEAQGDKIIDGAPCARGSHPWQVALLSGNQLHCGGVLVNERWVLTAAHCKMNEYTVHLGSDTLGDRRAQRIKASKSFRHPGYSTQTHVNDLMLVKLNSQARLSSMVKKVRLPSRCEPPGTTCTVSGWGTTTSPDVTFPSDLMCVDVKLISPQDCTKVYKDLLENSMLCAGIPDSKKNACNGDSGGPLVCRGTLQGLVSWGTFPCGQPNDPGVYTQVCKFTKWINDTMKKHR
# MPTP block: permeability transition pore inhibition; actives 1.4% (n = 360,000); inhibition, % at 10 µM; isolated mouse mitochondria, Ca2+ swelling absorbance, 30 min;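 active means inhibition of 50% or more, scaled per plate between neutral and stimulator controls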;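 further: 0% = DMSO wells given calcium and 100% = 1 mM EGTA wells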
# proKLK7 act conf: proKLK7 activation, confirmation; shares compounds with KLK7 zymogen act; purified proKLK7, EDANS-DABCYL substrate fluorescence; scaled: vehicle 0, mature enzyme 100; activation, % at 7 µM; actives 68% (n = 3,200);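 active means activation, as change over the incubation, above the mean of all tested compounds plus 3 SD, cut at about 13% in these data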
# EDANS-DABCYL int: optically interferes with EDANS-DABCYL signal, flagging KLK7 hits | shares compounds with KLK7 zymogen act | EDANS-DABCYL substrate fluorescence interference, no enzyme, 4 h; solvent 0%, active enzyme control 100% | activation, % at 7 µM | actives 80% (n = 3,200) | AID 686952;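 active means activation above the all-compound mean plus 3 SD, ignoring values outside control-based bounds, cut at about 4.8% in these data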;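 further: value is the 4 h activation minus the activation read at time zero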
# * marks the source's active call; other numbers are inactive results; i = inactive; . = no result shown.
SMILES,DSG3 Ab inh,ADAM17 inh,ADAM10 inh,rCAG RNA binder,KLK7 zymogen act,MPTP block,proKLK7 act conf,EDANS-DABCYL int
Cc1cccn2c(=O)c3cc(C(=O)NC4CCCC4)c(=N)n(CCCN4CCOCC4)c3nc12,105,i,i,1,35*,0,9,12*
CC(C)c1cc(Cn2c3ccccc3c(=O)n2C(C)Cn2cc(C3=CCCCC3)nn2)on1 (stereo not given),.,-61,-261,1,2,0,.,.
Cc1cc(=O)oc2c(CN3CCCCC3)c(O)c(Cl)cc12,104,i,i,8,61*,-1,61*,60*
O=C(CN1CCCC1)Nc1ccc(-c2nc3cc(NC(=O)CN4CCCC4)ccc3o2)cc1,.,-223,i,3,58*,-1,-20,-27
CCC1NC(=O)c2ccccc2N1c1cccc(Cl)c1 (stereo not given),106,-85,-192,-2,4,13,.,.
CCOC(=O)c1cc2c(=O)n3cccc(C)c3nc2n(CC(C)C)c1=NC(=O)c1ccco1,.,i,i,13,74*,7,6,5.7*
CCOC(=O)CC(=O)CSc1nc(-c2cccnc2)ccc1C#N,99,-44,-137,8,84*,0,286*,286*
O=C(c1ccc(CS(=O)Cc2ccc(Cl)cc2)o1)N1CCN(C2CCCCC2)CC1 (stereo not given),99,0,-19,3,1,0,.,.
N#Cc1nc(-c2cccs2)oc1NCCCN1CCOCC1,100,i,i,-3,42*,-1,78*,78*
CC(C)Oc1ccc2c3c(c(=O)oc2c1)CCC3,.,-139,i,-4,1,3,.,.
COc1ccc(-c2c(C(=O)c3ccccc3)[nH]c(N)c2C(=O)NCCc2c[nH]c3ccccc23)cc1,.,0,-10,13,0,.,.,.
CCOC(=O)CC(=O)CSc1nc(N)c(C#N)c(-c2ccc(F)cc2)c1C#N,106,-4,-9,12,14*,0,13*,13*
O=C1c2ccccc2C(c2nnnn2-c2ccc3c(c2)OCCO3)N1CCOc1ccccc1 (stereo not given),.,-1,-3,5,0,1,.,.
COc1ccc(N2C3=C(C(=O)CC(C)(C)C3)C(c3cnn(C)c3)C3=C2CC(C)(C)CC3=O)cc1,110,i,i,-3,21*,2,-15,-10
CCSc1nnc(-c2ccco2)n1C,.,2,-2,-1,0,.,.,.
COCCn1c(=S)[nH]c2ccc(N(C)C)cc2c1=O,99,-59,-182,3,48*,2,76*,74*
Cc1cc(=O)oc2c3c(cc(OCC(=O)NCCN4CCOCC4)c12)OC(C)(C)CC3,101,i,i,-6,34*,-2,57*,70*
COCCCNC(=O)c1cc2cc3cc(OC)ccc3nc2o1,88,-343,i,-5,23*,0,23*,29*
Cc1c(O)ccc2c3c(c(=O)oc12)CCCC3,102,i,i,3,32*,1,71*,64*
Cc1cc(N2CCN(C)CC2)n2cc(-c3ccc(F)cc3)nc2n1,106,-223,i,-1,32*,2,6,6.5*
O=C(NCc1ccccc1)C1c2ccccc2OCC(=O)N1Cc1ccc2c(c1)OCO2 (stereo not given),.,-1,4,3,-1,0,.,.
CC(=O)Oc1cc(OC(C)=O)c2c(=O)c(-c3ccc4c(c3)OCCCO4)c(C)oc2c1,.,-105,-266,2,29*,2,169*,137*
Cc1ccc(C(=O)N2CCC(Cc3ccccc3)CC2)cc1S(=O)(=O)N1CCOCC1,102,0,-2,-9,0,2,.,.

# Compound activity deposited in PubChem BioAssay by several laboratories.
